SMARCA2 activ = SMARCA2 (BRM) function activators, primary screen, cell-based, luminescence, high throughput; MG213 cells, MMTV-luciferase reporter, dexamethasone, overnight; activation, % at 9.1 µM; actives 1% (n = 370,000); in the data active means activation above about 7.8%;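 further: 0% = vehicle wells and 100% = reference activator wells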
HSF1 inhib = HSF1 inhibitors in luciferase reporter cells, primary screen, cell-based, NIH3T3, luminescence. NIH3T3-HGL HSE-luciferase, MG132-induced, luminescence 8 h; hits give low values. activity change, negative = inhibition, % at 7.5 µM (by protocol). actives 0.77% (n = 300,000);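 active means more than half of replicate wells show activity change below -50%, luminescence cut by over half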;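 further: luciferase reports HSF-1 transcriptional activity via heat shock element; 0% = median of DMSO wells and -100% = zero luminescence signal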
AI-2 QS mod = Vibrio harveyi AI-2 quorum sensing modulators, primary screen, JMH597 strain, luminescence/OD600 ratio; actives 0.4% (n = 300,000); activity change, % at 7.5 µM; AID 2094, 2009; Vibrio harveyi JMH597 AI-2 luminescence/OD600 ratio, 9 h; hits give low values; strain lacks LuxN and CqsS sensors; 0 = neutral-control median; in the data active means activity change below about -75%, passing the limit was not always enough;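 further: luminescence divided by OD600 gain over 9 h not by final OD600 alone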
HSP90 inh = HSP90 inhibitors, primary screen, cell lysate, luminescence | Rabbit reticulocyte lysate, luciferase refolding luminescence, 3 h | inhibition, % at 5.6 µM | actives 0.91% (n = 290,000) | AID 1789, 2009;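 active means inhibition above the screen-wide mean plus 3 SD, computed separately per campaign, cut at about 16% in these data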;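 further: 0% = DMSO wells and 100% = 60 µM geldanamycin wells; inhibitors lower the luminescence because luciferase stays unfolded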
FXN GAA850 act = FXN promoter activators, primary screen, cell-based, luciferase luminescence, HEK293 lucGAA850 | AID 540364, 2011 | actives 0.56% (n = 360,000) | activation, % at 6 µM | HEK293 lucGAA850 FXN promoter luciferase reporter, 24 h; percent of 10 µM SAHA response;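 active means activation above the average of all compounds screened plus 3 SD, cutoff fixed separately per campaign, cut at about 7.5% in these data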;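 further: 0% = DMSO wells and 100% = 10 µM SAHA wells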
PG9 binder = binders of HIV-1 gp120 antibody PG9, primary screen, biochemical, TR-FRET; TR-FRET gp120-PG9 antibody binding; inhibition, % at 6.7 µM; HIV-1 gp120 / PG9 antibody interaction; actives 0.43% (n = 360,000); in the data active means inhibition above about 8.5%
HSP90 inh confirm = HSP90 inhibitors, confirmation, cell lysate, luminescence. shares compounds with HSP90 inh. rabbit reticulocyte lysate, luciferase refolding luminescence, 3 h. inhibition, % at 5.9 µM. actives 64% (n = 2,300). AID 1846, 2009; in the data active means inhibition above about 18%;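 further: 0% = vehicle wells and 100% = reference inhibitor wells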
FLuc counter = firefly luciferase inhibitors, HSP90 counter-screen, confirmation, artefact control for HSP90 inhibitor project, biochemical, luminescence, triplicate. shares compounds with HSP90 inh. purified native firefly luciferase. inhibition, % at 5.9 µM. actives 48% (n = 2,300). AID 1847, 2009;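 active means inhibition above the mean inhibition of all tested sample wells plus 3 SD, cut at about 10% in these data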;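 further: 0% = DMSO with luciferase and 100% = wells lacking luciferase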
Target sequence (P08659 whole entry, looked up): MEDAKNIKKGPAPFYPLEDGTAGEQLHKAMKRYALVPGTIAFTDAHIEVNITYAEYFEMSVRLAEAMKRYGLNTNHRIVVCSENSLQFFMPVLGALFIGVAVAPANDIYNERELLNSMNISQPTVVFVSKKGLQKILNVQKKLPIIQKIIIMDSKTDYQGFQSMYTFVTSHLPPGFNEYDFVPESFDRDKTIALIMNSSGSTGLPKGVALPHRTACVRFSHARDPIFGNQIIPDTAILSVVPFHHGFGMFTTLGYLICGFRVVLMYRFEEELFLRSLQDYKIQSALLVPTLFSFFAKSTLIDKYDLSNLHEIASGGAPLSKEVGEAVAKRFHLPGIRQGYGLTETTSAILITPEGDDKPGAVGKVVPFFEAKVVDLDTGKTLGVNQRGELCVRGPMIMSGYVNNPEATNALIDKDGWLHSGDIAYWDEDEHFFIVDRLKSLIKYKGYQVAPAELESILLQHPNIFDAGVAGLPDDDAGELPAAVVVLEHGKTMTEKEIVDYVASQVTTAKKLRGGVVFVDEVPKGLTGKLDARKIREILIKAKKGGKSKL
* hit, by the source's call; ? = inconclusive; . = not tested or not shown. An excerpt weighted towards active compounds, which were near 3.4% of everything screened.

SMILES | SMARCA2 activ | HSF1 inhib | AI-2 QS mod | HSP90 inh | FXN GAA850 act | PG9 binder | HSP90 inh confirm | FLuc counter
COC1C(O)CCC2(CO2)C1C1(C)OC1CC=C(C)C (stereo not drawn) | 3 | . | . | . | . | 1 | . | .
S=C(NN=C(c1ccccc1)c1ccccn1)N(Cc1ccccn1)Cc1ccccn1 | 0 | . | . | . | -11 | -3 | . | .
CC(C)c1ccc(N(CC(=O)NCc2cccnc2)S(=O)(=O)c2ccccc2)cc1 | -3 | 11 | 12 | 27* | 0 | 3 | 1 | -3
C=CCn1c(C)cc(C(=O)COc2ncnc3sccc23)c1C | 8 | -6 | 30 | 18* | 5 | -3 | 45* | 33*
CC(=O)N(C)/C=C1\Sc2ccccc2C1=O | 1 | -6 | 17 | 36* | 1 | -1 | -2 | -13
CCCn1cnc2c(SCc3ccccn3)nc(N)nc21 | 4 | . | . | . | 2 | 0 | . | .
COC(=O)C1=C(C)N(Cc2ccc(C(F)(F)F)cc2)C(=NCc2ccccc2C(F)(F)F)NC1c1ccccc1C(F)(F)F (stereo not drawn) | -4 | . | . | . | . | -1 | . | .
O=C(NC1CCCCC1)c1noc2c1CCCCC2 | 4 | -25 | 5 | 19* | -4 | 0 | 31* | 14*
CCc1nnc(N/N=C/c2ccccc2Cl)n1N | -3 | 61 | 17 | 72* | 2 | -1 | 2 | -2
COC(=O)C1=C(C)N(Cc2ccccc2C(F)(F)F)C(=NCc2ccc3c(c2)OCO3)NC1c1ccccc1C(F)(F)F (stereo not drawn) | -4 | . | . | . | . | 1 | . | .
COC(=O)c1cc(Br)c(=O)n(-c2ccccc2OC)c1 | -6 | 1 | 17 | 1 | 7 | 6 | . | .
CCCCCCCCN1C(=O)[C@@H](CC(=O)NCc2ccc(OC)c(OC)c2)C[C@@]2(C(=O)OC)C1=C[C@H](C(C)C)O[C@@H]2C1CC1 | -3 | . | . | . | . | . | . | .
COc1ccc2oc(C(=O)Nc3ccccn3)c(C)c2c1 | 5 | 14 | 28 | 25* | 1 | -1 | 46* | 34*
O=c1cc(-c2ccc(F)cc2)oc2ccccc12 | 5 | 20 | 20 | 0 | 5 | -1 | . | .
COC(=O)[C@]12C[C@H](CC(=O)NCc3cccc4ccccc34)C(=O)N(Cc3ccc(Cl)cc3Cl)C1=C[C@H](C1CCCC1)O[C@@H]2C | -2 | . | . | . | . | . | . | .
CCCOc1ccc2cc(-c3ccccn3)c(=O)oc2c1 | 1 | -34 | 13 | 36* | -8 | -1 | 85* | 80*
CC1Cc2ccccc2N1C(=O)CSc1nc2cc3c(cc2cc1C#N)OCO3 (stereo not drawn) | -1 | . | . | -1 | 0 | 4 | . | .
COc1ccc(/C=N/NC(=O)Cn2ccnc2C)cc1OC | -1 | 0 | 5 | 0 | 2 | -1 | . | .
Cc1ccc(-c2cc(C(=O)N3CCCCCC3)no2)cc1 | 2 | 1 | -66 | 23* | 4 | 1 | 29* | 20*
Cc1nc(NC(=O)c2cccc(Cl)c2)sc1C(=O)N1CCCCC1 | 0 | -1 | 6 | 34* | 5 | -1 | 48* | -16
CC(=O)OCCCN1CCC2(CCCCC2)C1=O | -3 | . | . | . | . | . | . | .
COc1ccc(NC(=O)c2cccc(NC(=O)c3ccccc3)c2)cc1 | -2 | 16 | -4 | 4 | 5 | 0 | . | .
O=C(NCc1ccccc1F)c1ccc2c(c1)OCO2 | 0 | 6 | -2 | 6 | 1 | 0 | . | .
O=C(Nc1ccc(Oc2ccc(NC(=O)c3ccco3)c(NC(=O)c3ccco3)c2)cc1)c1ccco1 | 0 | -5 | 13 | 5 | 1 | -1 | . | .
CC(C)(C)c1ccc(OCC(O)CN2CCN(c3ccccn3)CC2)cc1 (stereo not drawn) | 1 | -7 | -4 | 40* | 0 | -1 | 2 | -2
SMILES | SMARCA2 activ | HSF1 inhib | AI-2 QS mod | HSP90 inh | FXN GAA850 act | PG9 binder | HSP90 inh confirm | FLuc counter
Cc1cc(C(=O)CN2C(=O)c3ccccc3S2(=O)=O)c(C)n1CC1CCCO1 (stereo not drawn) | -10 | ? | 41 | 24* | -18 | 2 | 28* | -14
COCC(=O)N(C)[C@H]1C[C@H]2c3[nH]c4cccc(-c5cccc(F)c5)c4c3CCN2C(=O)[C@H]1[C@H](C)O | 2 | . | . | . | . | . | . | .
COc1ccc(CCCc2nc3ccccc3[nH]2)cc1 | 6 | 2 | -7 | 2 | 3 | 0 | . | .
CSc1ccccc1NC(=O)c1ccc(N2CC3CC(C2)c2cccc(=O)n2C3)c(NC(=O)c2cccnc2)c1 (stereo not drawn) | -1 | 6 | 26 | -4 | 1 | 0 | . | .
CCOC(=O)N/N=C/c1cn(CCCOc2ccc(C)cc2)c2ccccc12 | 2 | 8 | 12 | 18* | 3 | -3 | 9 | -7
CCCCn1c(=O)[nH]c(=O)c2c1nc(CN1C(=O)c3ccccc3S1(=O)=O)n2CCC | 1 | 7 | 17 | 1 | 0 | 0 | . | .
Cc1cc(C(=O)COC(=O)c2ccc(O)cc2)c(C)n1CC1CCCO1 (stereo not drawn) | 0 | -11 | 17 | 32* | 8 | -3 | 39* | 43*
O=C(COc1ccc(Br)cc1Cl)NC(=S)Nc1ccccn1 | -1 | -40 | 12 | 32* | 4 | 0 | 38* | 32*
O=C(NNC(=O)c1cccs1)c1ccncc1 | -3 | -6 | 7 | 4 | 4 | 0 | . | .
C/C(=N\Nc1ccc(Cl)c(C(=O)O)c1)c1ccc(Br)s1 | 3 | 8 | 20 | 22* | -1 | 0 | 1 | -10
c1ccc(Nc2ccccn2)nc1 | -2 | . | 10 | 25* | -1 | -1 | 1 | -2
O=C(N/N=C/c1ccc(O)cc1)c1ccc(NC(=O)c2ccccc2Br)cc1 | 2 | -10 | 26 | 20* | 4 | -1 | 1 | -5
Cc1cc(C(=O)CN2CCC(C)CC2)c(C)n1-c1ccccc1F | -1 | -73* | 11 | 53* | -5 | -2 | 58* | 28*
O=C(NNS(=O)(=O)c1ccc(F)cc1)C1CC(c2cccnc2)=NO1 (stereo not drawn) | 2 | -2 | 21 | 21* | 0 | -2 | 3 | 0
CC(C)CNc1cccc2c1S(=O)(=O)N(Cc1cccc(F)c1)[C@@H](C)[C@H](c1ccccc1)O2 | -3 | . | . | . | . | -1 | . | .

Source: PubChem
